“And” between values parts separate entries of the source, which are not always exact repeats. Equal entries are not always repeated. The source holds several records for some structures; these can differ, active in one and inactive in another. The source made the active and inactive calls. Rule for the calls: active = hit-call score of the fitted dose curve at least 0.9, where 1 is the maximum; inactive = score below 0.9.
How the values were obtained:
[1] = BSK_CASM3C_SRB: Viability Assessment in the BioMAP Diversity Plus: CASM3C Assay (AID 2283050); settings: primary human coronary artery smooth muscle cells;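 note: total protein by SRB staining as cytotoxicity measure in parallel cultures; cells exposed to compound for 24 h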
[2] = read-out: Thrombomodulin, THBD (gene 7056); assay: BSK_CASM3C_Thrombomodulin: BioMAP Diversity Plus: CASM3C Assay for Thrombomodulin Biomarker Activity (AID 2283051); settings: primary human coronary artery smooth muscle cells; actives raise or lower the signal;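 note: thrombomodulin protein level measured by ELISA 24 h after dosing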
[3] = read-out: Tissue Factor, F3 (gene 2152); assay: BSK_CASM3C_TissueFactor: BioMAP Diversity Plus: CASM3C Assay for Tissue Factor Biomarker Activity (AID 2283052); settings: primary human coronary artery smooth muscle cells; actives raise or lower the signal;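 note: cell surface tissue factor protein level read by ELISA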
[4] = read-out: Interferon-gamma inducible Protein 10 (IP10), CXCL10 (gene 3627); assay: BSK_hDFCGF_IP10: BioMAP Diversity Plus: hDFCGF Assay for Interferon-gamma inducible Protein 10 (IP10) Biomarker Activity (AID 2283053); settings: primary human foreskin fibroblasts; actives raise or lower the signal
Procedure, shortened: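 Primary foreskin fibroblasts, human; 24 h compound exposure; IP-10 by ELISA; bidirectional fit vs DMSO.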

[5] = read-out: Urokinase-type plasminogen activator receptor (uPAR), PLAUR (gene 5329); assay: BSK_CASM3C_uPAR: BioMAP Diversity Plus: CASM3C Assay for Urokinase-type plasminogen activator receptor (uPAR) Biomarker Activity (AID 2283054); settings: primary human coronary artery smooth muscle cells; actives raise or lower the signal;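 note: cell-surface uPAR protein level quantified by ELISA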
[6] = read-out: Vascular cell adhesion molecule 1 (VCAM1), VCAM1 (gene 7412); assay: BSK_CASM3C_VCAM1: BioMAP Diversity Plus: CASM3C Assay for Vascular cell adhesion molecule 1 (VCAM1) Biomarker Activity (AID 2283055); settings: primary human coronary artery smooth muscle cells; actives raise or lower the signal;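 note: VCAM-1 protein level quantified by ELISA on the cells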
[7] = read-out: Collagen III, COL3A1 (gene 1281); assay: BSK_hDFCGF_CollagenIII: BioMAP Diversity Plus: hDFCGF Assay for Collagen III Biomarker Activity (AID 2283056); settings: primary human foreskin fibroblasts; actives raise or lower the signal
Procedure, shortened: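 Cells: human foreskin fibroblasts, primary. Dosing followed by 24 h incubation, then ELISA for collagen III. Both increases and decreases scored relative to DMSO.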

[8] = read-out: Epidermal growth factor receptor (EGFR), EGFR (gene 1956); assay: BSK_hDFCGF_EGFR: BioMAP Diversity Plus: hDFCGF Assay for Epidermal growth factor receptor (EGFR) Biomarker Activity (AID 2283057); settings: primary human foreskin fibroblasts; actives raise or lower the signal
Procedure, shortened: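 hDFCGF system, primary human foreskin fibroblasts; compound 24 h; EGFR measured by ELISA; DMSO = negative control/baseline; bidirectional fitting.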

[9] = read-out: Interleukin-8 (IL8), CXCL8 (gene 3576); assay: BSK_hDFCGF_IL8: BioMAP Diversity Plus: hDFCGF Assay for Interleukin-8 (IL8) Biomarker Activity (AID 2283058); settings: primary human foreskin fibroblasts; actives raise or lower the signal
Procedure, shortened: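 IL-8 levels from compound-treated primary human fibroblasts were read by ELISA at 24 h, with DMSO serving as baseline for bidirectional fitting.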

[10] = BSK_hDFCGF_Proliferation: Cell Proliferation Assessment in the BioMAP Diversity Plus: hDFCGF Assay (AID 2283059); settings: primary human foreskin fibroblasts;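 note: curves fitted for both rise and fall of signal versus DMSO baseline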
Procedure, shortened: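 Steps: dose primary human dermal fibroblasts (foreskin); […] fix in 10% TCA; stain with 0.1% SRB; read 560 nm; fit gain or loss of signal against DMSO.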

Measured: AC50

CCCCOCCOCCOCc1cc2c(cc1CCC)OCO2
active: [5] 20 µM | [7] 20 µM | [10] 31 µM
inactive: all other assays above

CC(=O)[C@H]1CC[C@H]2[C@@H]3CCC4=CC(=O)CC[C@]4(C)[C@H]3CC[C@]12C
active: [7] 24 µM | [10] 14.7 µM
inactive: all other assays above

CCCCOC(=O)C(C)Oc1ccc(Oc2ccc(C(F)(F)F)cn2)cc1 (stereo not drawn)
inactive: all assays above

COC(=O)c1ccccc1S(=O)(=O)NC(=O)Nc1nc(OC(F)F)cc(OC(F)F)n1
inactive: all assays above

S=C(S)NCCNC(=S)S.[Mn+2].[S-]C([S-])=NCCN=C([S-])[S-].[Zn+2]
active: [3] 4.17 µM [middle of 4 runs] | [4] 10.4 µM
inactive: [1] | [2] | [3] | [4] | [5] | [6] | [8] | [9]

CC(C)CCCCCCc1ccc(O)cc1
active: [1] 32.6 µM | [2] 4.65 µM | [3] 26.9 µM | [4] 9.75 µM | [5] 31.8 µM | [6] 33.8 µM | [7] 9.95 µM | [8] 12.2 µM | [9] 11.7 µM | [10] 7.24 µM

N#CSCSc1nc2ccccc2s1
active: [1] 11.9 µM and 31.5 µM | [2] 36.7 µM | [3] 1.85 µM | [4] 1.49 µM and 227 nM | [5] 5.35 µM and 30 µM | [6] 6.34 µM and 27.7 µM | [7] 1.19 µM and 424 nM | [8] 2.01 µM | [9] 2.43 µM | [10] 632 nM and 148 nM
inactive: [2] | [3] | [8] | [9]

O=C(O)C1(C(=O)Nc2ccc(Cl)cc2Cl)CC1
not listed: [7]
inactive: all other assays above

CCCCCOC(=O)COc1cc(N2C(=O)C3=C(CCCC3)C2=O)c(F)cc1Cl
active: [4] 17.9 µM | [6] 5.55 µM | [7] 15.4 µM | [10] 22.7 µM
inactive: all other assays above

CCCCOC(=O)[C@@H](C)Oc1ccc(Oc2ccc(C(F)(F)F)cn2)cc1
not listed: [7]
inactive: all other assays above

CCCN(CCC)C(=O)SCC
inactive: all assays above

COC(=O)CSc1cc(N=c2sc(=O)n3n2CCCC3)c(F)cc1Cl
inactive: all assays above

Cc1nn(C)c(Oc2ccccc2)c1C=NOCc1ccc(C(=O)OC(C)(C)C)cc1
active: [2] 16.3 µM | [4] 27.9 µM | [8] 3.95 µM | [10] 6.94 µM
not listed: [7]
inactive: all other assays above

COC(=O)c1c(Cl)nn(C)c1S(=O)(=O)NC(=O)Nc1nc(OC)cc(OC)n1
not listed: [7]
inactive: all other assays above

CC(C)(c1ccc(O)cc1)c1ccc(O)cc1
inactive: [1] | [2] | [3] | [4] | [5] | [6] | [8] | [9]
active: [2] 8.47 µM | [4] 14.4 µM | [10] 26.2 µM [middle of 4 runs]

C[C@]12C[C@H](O)[C@H]3[C@@H](CCC4=CC(=O)CC[C@@]43C)[C@@H]1CC[C@@H]2C(=O)CO
inactive: all assays above

CC1(C)C(C=C(Cl)Cl)C1C(=O)OCc1cccc(Oc2ccccc2)c1 (stereo not drawn)
active: [2] 13.4 µM | [7] 4.2 µM | [8] 8.28 µM | [10] 7.38 µM
inactive: all other assays above

CCC(C)OC(=O)N1CCCCC1CCO (stereo not drawn)
inactive: all assays above

CCN(CC)C(=O)c1cccc(C)c1
inactive: all assays above

O=C(c1ccc(O)cc1O)c1ccc(O)cc1O
inactive: all assays above

COc1c(Cl)ccc(Cl)c1C(=O)O
not listed: [7]
inactive: all other assays above

CCCCC(CC)COC(=O)c1ccccc1C(=O)O (stereo not drawn)
active: [4] 11 µM
inactive: all other assays above

CCOC(=O)[C@H](C)Oc1ccc(Oc2nc3ccc(Cl)cc3o2)cc1
active: [10] 24.9 µM
not listed: [7]
inactive: all other assays above

CCSC(=O)N(CC(C)C)CC(C)C
active: [8] 5.32 µM
inactive: all other assays above

c1ccc2[nH]c(-c3cscn3)nc2c1
inactive: all assays above

COC(=O)c1cccc(C)c1S(=O)(=O)NC(=O)Nc1nc(OCC(F)(F)F)nc(N(C)C)n1
not listed: [7]
inactive: all other assays above

CCOC(=O)NCCOc1ccc(Oc2ccccc2)cc1
active: [7] 12.6 µM | [10] 24.7 µM
inactive: all other assays above

O=C(Nc1ccc([N+](=O)[O-])cc1Cl)c1cc(Cl)ccc1O
active: [1] 0.826 µM | [2] 0.643 µM | [4] 0.148 µM | [5] 0.148 µM | [7] 0.148 µM | [10] 0.148 µM
inactive: [3] | [6] | [9]

CCCCC(CC)CN1C(=O)C2C3C=CC(C3)C2C1=O (stereo not drawn)
active: [4] 3.97 µM | [7] 30 µM | [10] 29.6 µM
inactive: all other assays above

CCCCCCC(C)OC(=O)COc1nc(F)c(Cl)c(N)c1Cl (stereo not drawn)
inactive: [3] | [5] | [8]
active: [1] 35.3 µM | [2] 29.7 µM | [4] 13.5 µM | [6] 32.8 µM | [7] 20 µM | [9] 29.6 µM | [10] 6.82 µM

CCC(O)=C1C(=O)CC(C(=O)O)CC1=O (stereo not drawn)
not listed: [7]
inactive: all other assays above

CCCOC(=O)NCCCN(C)C
not listed: [7]
inactive: all other assays above

CCOC(=O)c1ccc(O)cc1
not listed: [7]
inactive: all other assays above

CCOC(=O)COc1cc(-n2ncc(C(F)(F)F)c(C)c2=O)c(F)cc1Cl
not listed: [7]
inactive: all other assays above

CCN(Cc1c(F)cccc1Cl)c1c([N+](=O)[O-])cc(C(F)(F)F)cc1[N+](=O)[O-]
active: [4] 30.6 µM | [5] 13.2 µM | [10] 4.89 µM
not listed: [7]
inactive: all other assays above

C#CCOC(=O)[C@@H](C)Oc1ccc(Oc2ncc(Cl)cc2F)cc1
active: [10] 14.9 µM
not listed: [7]
inactive: all other assays above

CSC(=O)c1cccc2nnsc12
active: [2] 20 µM
not listed: [7]
inactive: all other assays above

CCOC(=O)C(C)Oc1ccc(Oc2cnc3cc(Cl)ccc3n2)cc1 (stereo not drawn)
active: [10] 30.6 µM
not listed: [6] | [7]
inactive: all other assays above

Reference: PubChem BioAssay (EPA / NIEHS)
